In PubChem BioAssay:
Potency and affinity values are given separately. Results filed as inconclusive are left out. Active and inactive are the calls of the source.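 The calls were made as follows: active = falling signal with fitted half-maximal potency no higher than twice the top valid tested dose; inconclusive = poor fit quality, or flat fit spanning -70% to -30%; inactive = potency over limit, rising signal, or flat fit inside 30%.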

test: fungal growth arrest, C. neoformans – Alamar Blue, cherry-picks, dose response (AID 686998); conditions: Cryptococcus neoformans growth, 24 h; series mostly up to 35 µM

outcome, inactive:
Cc1ccccc1NC(=O)C(=O)NCCCN1CCCC1=O, O=C(NC1CCCCC1)N[C@H]1C=C[C@@H](CC(=O)N2CCOCC2)O[C@@H]1CO, Cc1noc(C)c1S(=O)(=O)Nc1ccc2c(c1)CC(=O)N([C@H](C)CO)C[C@H](C)[C@@H](CN(C)S(=O)(=O)c1cn(C)cn1)O2, CC(C)NC(=O)Nc1ccc2c(c1)CC(=O)N([C@@H](C)CO)C[C@@H](C)[C@H](CN(C)C(=O)Nc1ccc3c(c1)OCO3)O2, Cc1ccc(CSc2ncnc3c2cnn3-c2ccc(C)cc2)cc1, COc1cccc(-c2ccc3c(c2)[C@H]2[C@H](CCN2C(=O)Cc2ccncc2)[C@H](CO)N3C)c1, CC(C)NC(=O)N(C)C[C@H]1OCCCC[C@H](C)Oc2ccc(NC(=O)c3ccccc3)cc2C(=O)N([C@@H](C)CO)C[C@@H]1C, Cc1cccc(C)c1NC(=O)C1CCCN1C(=O)NCc1ccccc1 (stereo not given), C[C@H]1CN([C@@H](C)CO)C(=O)c2cc(NC(=O)Nc3ccc(F)cc3)ccc2O[C@@H]1CN(C)S(C)(=O)=O, O=C(N[C@H]1CC[C@H](CCn2cc(-c3ccccn3)nn2)O[C@H]1CO)c1ccc(F)cc1, Cc1noc(C)c1NC(=O)N(C)C[C@H]1OCCCC[C@H](C)Oc2ccc(NC(=O)NC(C)C)cc2C(=O)N([C@@H](C)CO)C[C@@H]1C, CC(C)NC(=O)Nc1ccc2c(c1)C(=O)N([C@@H](C)CO)C[C@@H](C)[C@@H](CN(C)C(=O)NC(C)C)OCCCC[C@@H](C)O2, CO[C@H]1CN(C)C(=O)c2cc(NC(=O)C3CC3)ccc2OC[C@@H](C)N(Cc2cncnc2)C[C@H]1C, CCNC(=O)C[C@H]1CC[C@H](NC(=O)NC2CCCCC2)[C@@H](CO)O1, C[C@@H]1CN([C@H](C)CO)C(=O)c2cc(NC(=O)Nc3cccc4ccccc34)ccc2O[C@@H]1CN(C)C(=O)Nc1ccccc1, Cc1noc(C)c1NC(=O)Nc1ccc2c(c1)C(=O)N([C@@H](C)CO)C[C@H](C)[C@H](CN(C)S(=O)(=O)c1ccc(Cl)cc1)O2, C[C@@H]1CN([C@@H](C)CO)C(=O)c2cc(NC(=O)Nc3ccccc3)ccc2O[C@@H]1CN(C)C(=O)Nc1cccc2ccccc12, CCCNC(=O)C[C@@H]1CC[C@@H]2[C@H](COc3ccc(NC(=O)CCC)cc3C(=O)N2C)O1, C[C@H]1CN([C@@H](C)CO)C(=O)c2cccc(NS(=O)(=O)c3ccc(Cl)cc3)c2O[C@@H]1CN(C)CC1CC1, C[C@@H]1CCCCO[C@H](CN(C)C(=O)CCCN(C)C)[C@@H](C)CN([C@H](C)CO)C(=O)c2cc(NC(=O)Cc3ccccc3)ccc2O1, Cc1ccc(S(=O)(=O)N[C@H]2C=C[C@@H](CC(=O)N3CCC(Cc4ccccc4)CC3)O[C@H]2CO)cc1, Cc1cccc(C)c1NC(=O)CN(C)C(=O)C1CCCCC1, C[C@H](O)C#Cc1ccc2c(c1)O[C@H](CN(C)Cc1ccncc1)[C@H](C)CN([C@H](C)CO)S2(=O)=O, CCCC(C)(C)C(=O)N1CCC1(C)C(=O)Nc1ccc(C)cc1 (stereo not given), C[C@H](CO)N1C[C@H](C)[C@H](CN(C)Cc2ccc(-c3ccccc3)cc2)Oc2c(NC(=O)c3ccncc3)cccc2C1=O, CO[C@@H]1CN(C)C(=O)c2cc(NS(=O)(=O)c3cccc(C)c3)ccc2OC[C@@H](C)NC[C@H]1C, COc1ccc(CN(C)C[C@H]2Oc3ccc(NC(=O)Nc4ccc(F)cc4)cc3CC(=O)N([C@@H](C)CO)C[C@@H]2C)cc1, C[C@@H]1CCCCO[C@@H](CN(C)C(=O)Nc2ccc3c(c2)OCO3)[C@@H](C)CN([C@H](C)CO)C(=O)c2cc(NC(=O)Nc3cccc4ccccc34)ccc2O1, O=C(NCCc1ccccc1)[C@@H]1[C@@H](CO)[C@@H]2Cn3c(cccc3=O)[C@H]1N2C(=O)C1CCC1, COc1ccc(C2=Nc3ccccc3NC(=O)C2N(C(=O)c2cc3ccccc3[nH]2)c2ccccc2)cc1 (stereo not given), O=C(C[C@@H]1CC[C@H]2[C@@H](COC[C@H](O)CN2Cc2ccc(Oc3ccccc3)cc2)O1)Nc1nccs1, C[C@H](CO)N1C[C@H](C)[C@H](CN(C)C(=O)Nc2cccc3ccccc23)Oc2ccc(NC(=O)Cc3ccccc3)cc2CC1=O, C[C@H](CO)N1C[C@H](C)[C@@H](CN(C)CC2CCOCC2)Oc2ncc(C#Cc3ccc(F)cc3)cc2C1=O, C[C@@H]1CN([C@@H](C)CO)C(=O)c2cc(NS(=O)(=O)c3cn(C)cn3)ccc2O[C@@H](C)CCCCO[C@@H]1CN(C)Cc1ccc(C(F)(F)F)cc1, Cc1cccc(-c2ccc([C@H]3[C@H](CO)N4CCCCN(C(=O)c5ccc6c(c5)OCO6)C[C@@H]34)cc2)c1, C[C@@H]1CN([C@H](C)CO)S(=O)(=O)c2ccc(C#CC3CC3)cc2O[C@H]1CN(C)CC1CCOCC1, O=C(CSc1ncnc2c1cnn2-c1ccccc1)Nc1ccc2c(c1)OCO2, CCCNC(C)C(=O)Nc1ccccc1C (stereo not given), CCCN1C[C@H](C)[C@@H](OC)CN(C)C(=O)c2cc(NC(=O)c3cccc(F)c3)ccc2OC[C@@H]1C, COC(=O)C1=C(C)N(Cc2ccc(Br)cc2)C(=S)NC1c1ccc(F)cc1 (stereo not given)
